{"source": "PubChem BioAssay AID1159580", "about": "(chemical genetic matrix, 2015)", "test": "chemical genetic growth profiling, strain panel (AID 1159580);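 note: tested at 20 µM; growth read once vehicle control cultures reached saturation at 30 °C; 1 = growth at the plate median or of vehicle wells; lower values mean less growth of the strain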", "details": "S. cerevisiae deletion strains, growth OD", "note": "Where “and” joins values, the source holds several entries; their conditions need not be identical. Equal entries are not always repeated. The whole screen tested about 5,500 compounds, of which about 2,000 (36%) were called active. Roughly 18% stayed inconclusive and do not appear here. The list shows a part of the results. A number with no mark means an inactive call. Cut-off read from the data, not from the text of the source: active = normalized growth mostly below about 0.91 (no sharp cut-off); inconclusive = no clear call, values can overlap the other calls; inactive = mostly above about 0.92.", "data": [{"compound": "COc1c2ccoc2c(OC)c2oc(=O)ccc12", "values": [{"measurement": "normalized growth", "setting": "locus YAL013W, strain DEP1, active compounds read low", "value": 0.978}, {"measurement": "normalized growth", "setting": "locus YAL021C, strain ccr4, active compounds read low", "value": 0.94}, {"measurement": "normalized growth", "setting": "locus YAL026C, strain drs2, active compounds read low", "value": 0.953}, {"measurement": "normalized growth", "setting": "locus YAL030W, strain snc1, active compounds read low", "value": 0.978}, {"measurement": "normalized growth", "setting": "locus YBL061C, strain skt5, active compounds read low", "value": 0.974}, {"measurement": "normalized growth", "setting": "locus YBR009C, strain hhf1, active compounds read low", "value": 0.923}, {"measurement": "normalized growth", "setting": "locus YBR021W, strain FUR4, active compounds read low", "value": 0.901}, {"measurement": "normalized growth", "setting": "locus YBR023C, strain chs3, active compounds read low", "value": "0.888 (active)"}, {"measurement": "normalized growth", "setting": "locus YBR171W, strain sec66, active compounds read low", "value": 0.975}, {"measurement": "normalized growth", "setting": "locus YBR229C, strain ROT2, active compounds read low", "value": 0.945}, {"measurement": "normalized growth", "setting": "locus YBR231C, strain swc5, active compounds read low", "value": 0.966}, {"measurement": "normalized growth", "setting": "locus YBR279W, strain paf1, active compounds read low", "value": 0.939}, {"measurement": "normalized growth", "setting": "locus YCL011C, strain gbp2, active compounds read low", "value": 0.934}, {"measurement": "normalized growth", "setting": "locus YCL016C, strain dcc1, active compounds read low", "value": "0.876 (active)"}, {"measurement": "normalized growth", "setting": "locus YCL029C, strain bik1, active compounds read low", "value": 0.965}, {"measurement": "normalized growth", "setting": "locus YCL061C, strain MRC1, active compounds read low", "value": 0.944}, {"measurement": "normalized growth", "setting": "locus YCL069W, strain vba3, active compounds read low", "value": 0.979}, {"measurement": "normalized growth", "setting": "locus YCR088W, strain abp1, active compounds read low", "value": 0.997}, {"measurement": "normalized growth", "setting": "locus YDL005C, strain med2, active compounds read low", "value": 0.989}, {"measurement": "normalized growth", "setting": "locus YDL035C, strain GPR1, active compounds read low", "value": 0.929}, {"measurement": "normalized growth", "setting": "locus YDL040C, strain nat1, active compounds read low", "value": 0.996}, {"measurement": "normalized growth", "setting": "locus YDL074C, strain BRE1, active compounds read low", "value": 0.934}, {"measurement": "normalized growth", "setting": "locus YDL101C, strain DUN1, active compounds read low", "value": 0.959}, {"measurement": "normalized growth", "setting": "locus YDL134C, strain PPH21, active compounds read low", "value": 0.983}, {"measurement": "normalized growth", "setting": "locus YDL185W, strain tfp1, active compounds read low", "value": 0.941}, {"measurement": "normalized growth", "setting": "locus YDL192W, strain arf1, active compounds read low", "value": "0.911 (active)"}, {"measurement": "normalized growth", "setting": "locus YDR001C, strain nth1, active compounds read low", "value": 0.97}, {"measurement": "normalized growth", "setting": "locus YDR069C, strain doa4, active compounds read low", "value": 0.982}, {"measurement": "normalized growth", "setting": "locus YDR101C, strain arx1, active compounds read low", "value": "0.904 (active)"}, {"measurement": "normalized growth", "setting": "locus YDR137W, strain rgp1, active compounds read low", "value": 0.991}, {"measurement": "normalized growth", "setting": "locus YDR150W, strain NUM1, active compounds read low", "value": 0.991}, {"measurement": "normalized growth", "setting": "locus YDR159W, strain sac3, active compounds read low", "value": 1.02}, {"measurement": "normalized growth", "setting": "locus YDR162C, strain NBP2, active compounds read low", "value": 0.884}, {"measurement": "normalized growth", "setting": "locus YDR195W, strain ref2", "value": "1.26 [resistant] (active)"}, {"measurement": "normalized growth", "setting": "locus YDR297W, strain sur2, active compounds read low", "value": 0.978}, {"measurement": "normalized growth", "setting": "locus YDR318W, strain mcm21, active compounds read low", "value": 0.966}, {"measurement": "normalized growth", "setting": "locus YDR334W, strain swr1, active compounds read low", "value": 0.938}, {"measurement": "normalized growth", "setting": "locus YDR335W, strain msn5, active compounds read low", "value": "0.91 (active)"}, {"measurement": "normalized growth", "setting": "locus YDR388W, active compounds read low", "value": 0.966}, {"measurement": "normalized growth", "setting": "locus YDR392W, strain spt3, active compounds read low", "value": "0.724 (active)"}, {"measurement": "normalized growth", "setting": "locus YDR502C, strain sam2, active compounds read low", "value": 0.97}, {"measurement": "normalized growth", "setting": "locus YEL003W, strain gim4, active compounds read low", "value": 0.949}, {"measurement": "normalized growth", "setting": "locus YEL037C, strain rad23, active compounds read low", "value": 0.976}, {"measurement": "normalized growth", "setting": "locus YEL061C, strain CIN8 (second series), active compounds read low", "value": 0.972}, {"measurement": "normalized growth", "setting": "locus YEL061C, strain CIN8, active compounds read low", "value": 0.977}, {"measurement": "normalized growth", "setting": "locus YER015W, strain faa2, active compounds read low", "value": "0.912 (active)"}, {"measurement": "normalized growth", "setting": "locus YER016W, strain bim1, active compounds read low", "value": 0.99}, {"measurement": "normalized growth", "setting": "locus YER110C, active compounds read low", "value": 0.96}, {"measurement": "normalized growth", "setting": "locus YER111C, strain swi4, active compounds read low", "value": 0.987}, {"measurement": "normalized growth", "setting": "locus YER155C, strain BEM2 (second series), active compounds read low", "value": "0.835 (active)"}, {"measurement": "normalized growth", "setting": "locus YER155C, strain BEM2, active compounds read low", "value": 1.01}, {"measurement": "normalized growth", "setting": "locus YER167W, strain BCK2, active compounds read low", "value": 0.97}, {"measurement": "normalized growth", "setting": "locus YFR010W, strain ubp6, active compounds read low", "value": 0.968}, {"measurement": "normalized growth", "setting": "locus YGL078C, strain dbp3, active compounds read low", "value": 0.987}, {"measurement": "normalized growth", "setting": "locus YGL086W, strain mad1, active compounds read low", "value": 0.969}, {"measurement": "normalized growth", "setting": "locus YGL167C, strain pmr1, active compounds read low", "value": 0.964}, {"measurement": "normalized growth", "setting": "locus YGL173C, strain kem1, active compounds read low", "value": 0.979}, {"measurement": "normalized growth", "setting": "locus YGL227W, strain vid30, active compounds read low", "value": 0.997}, {"measurement": "normalized growth", "setting": "locus YGL240W, strain doc1, active compounds read low", "value": 0.969}, {"measurement": "normalized growth", "setting": "locus YGL248W, strain PDE1, active compounds read low", "value": 0.96}, {"measurement": "normalized growth", "setting": "locus YGL253W, strain hxk2, active compounds read low", "value": 0.959}, {"measurement": "normalized growth", "setting": "locus YGR078C, strain PAC10, active compounds read low", "value": 0.962}, {"measurement": "normalized growth", "setting": "locus YGR135W, strain pre9, active compounds read low", "value": 0.999}, {"measurement": "normalized growth", "setting": "locus YGR252W, strain gcn5, active compounds read low", "value": 0.91}, {"measurement": "normalized growth", "setting": "locus YHR013C, strain ard1, active compounds read low", "value": 0.912}, {"measurement": "normalized growth", "setting": "locus YHR027C, strain rpn1, active compounds read low", "value": 0.959}, {"measurement": "normalized growth", "setting": "locus YHR030C, strain SLT2, active compounds read low", "value": "0.99 and 0.993"}, {"measurement": "normalized growth", "setting": "locus YHR079C, strain IRE1 (second series), active compounds read low", "value": 0.983}, {"measurement": "normalized growth", "setting": "locus YHR079C, strain IRE1, active compounds read low", "value": 0.989}, {"measurement": "normalized growth", "setting": "locus YHR094C, strain hxt1, active compounds read low", "value": 0.98}, {"measurement": "normalized growth", "setting": "locus YHR129C, strain ARP1, active compounds read low", "value": 0.981}, {"measurement": "normalized growth", "setting": "locus YHR142W, strain chs7, active compounds read low", "value": 0.882}, {"measurement": "normalized growth", "setting": "locus YHR200W, strain rpn10, active compounds read low", "value": 0.936}, {"measurement": "normalized growth", "setting": "locus YIL066C, strain RNR3, active compounds read low", "value": 0.946}, {"measurement": "normalized growth", "setting": "locus YIL073C, strain SPO22, active compounds read low", "value": 0.954}, {"measurement": "normalized growth", "setting": "locus YIL125W, strain kgd1, active compounds read low", "value": 0.984}, {"measurement": "normalized growth", "setting": "locus YIR030C, strain dcg1, active compounds read low", "value": 0.979}, {"measurement": "normalized growth", "setting": "locus YJL092W, strain hpr5, active compounds read low", "value": 0.964}, {"measurement": "normalized growth", "setting": "locus YJL095W, strain BCK1 (second series), active compounds read low", "value": 0.969}, {"measurement": "normalized growth", "setting": "locus YJL095W, strain BCK1, active compounds read low", "value": "0.913 and 0.989"}, {"measurement": "normalized growth", "setting": "locus YJL115W, strain asf1, active compounds read low", "value": 0.959}, {"measurement": "normalized growth", "setting": "locus YJL129C, strain trk1, active compounds read low", "value": 1.02}, {"measurement": "normalized growth", "setting": "locus YJL134W, strain LCB3, active compounds read low", "value": 0.983}, {"measurement": "normalized growth", "setting": "locus YJL154C, strain vps35, active compounds read low", "value": 0.983}, {"measurement": "normalized growth", "setting": "locus YJL164C, strain tpk1, active compounds read low", "value": "0.912 (active)"}, {"measurement": "normalized growth", "setting": "locus YJL166W, strain qcr8, active compounds read low", "value": 0.96}, {"measurement": "normalized growth", "setting": "locus YJL168C, strain set2, active compounds read low", "value": 0.989}, {"measurement": "normalized growth", "setting": "locus YJL187C, strain SWE1 (second series), active compounds read low", "value": 0.959}, {"measurement": "normalized growth", "setting": "locus YJL187C, strain SWE1, active compounds read low", "value": 0.951}]}]}
